Among all 310,000 compounds or so, about 2,200 (0.71%) showed an effect of 50% or more. Effects have a minus sign here. The entries come from a sample that favours strong results as a whole.
The compounds below were run against human ether-à-go-go-related gene (hERG) potassium channel (human, UniProt Q12809) (assay: primary screen, population patch clamp on CHO cells stably expressing hERG; higher = less effect of the substance).
Method: Briefly, Chinese hamster ovary (CHO) cells stably expressing the hERG channel were dislodged from tissue culture flasks and dispensed into PPC plates. […] During the recording, background leak currents were estimated by a 100 ms step to -80 mV from an initial holding potential of -70 mV and subtracted from the subsequent current measurement. The campaign was conducted in two phases using slight differences in recording protocol. In the first phase, the initial voltage pulse used a 100 ms step to -30 mV from a holding potential of -70 mV, a 2 s conditioning step to +25 mV, and a 2 s test step to -30 mV. During the second phase of the screen, the potential during the conditioning step was raised to +45 mV. In both phases of the campaign, a secondary voltage pulse was applied using the same parameters as the second phase initial pulse. The initial and secondary pulses were applied in the absence of compound, and upon application of 1 μM and 10 μM test concentrations. Small molecule effects on hERG current density were quantified by […].

human ether-à-go-go-related gene (hERG) potassium channel, sequence (Q12809 whole entry, looked up): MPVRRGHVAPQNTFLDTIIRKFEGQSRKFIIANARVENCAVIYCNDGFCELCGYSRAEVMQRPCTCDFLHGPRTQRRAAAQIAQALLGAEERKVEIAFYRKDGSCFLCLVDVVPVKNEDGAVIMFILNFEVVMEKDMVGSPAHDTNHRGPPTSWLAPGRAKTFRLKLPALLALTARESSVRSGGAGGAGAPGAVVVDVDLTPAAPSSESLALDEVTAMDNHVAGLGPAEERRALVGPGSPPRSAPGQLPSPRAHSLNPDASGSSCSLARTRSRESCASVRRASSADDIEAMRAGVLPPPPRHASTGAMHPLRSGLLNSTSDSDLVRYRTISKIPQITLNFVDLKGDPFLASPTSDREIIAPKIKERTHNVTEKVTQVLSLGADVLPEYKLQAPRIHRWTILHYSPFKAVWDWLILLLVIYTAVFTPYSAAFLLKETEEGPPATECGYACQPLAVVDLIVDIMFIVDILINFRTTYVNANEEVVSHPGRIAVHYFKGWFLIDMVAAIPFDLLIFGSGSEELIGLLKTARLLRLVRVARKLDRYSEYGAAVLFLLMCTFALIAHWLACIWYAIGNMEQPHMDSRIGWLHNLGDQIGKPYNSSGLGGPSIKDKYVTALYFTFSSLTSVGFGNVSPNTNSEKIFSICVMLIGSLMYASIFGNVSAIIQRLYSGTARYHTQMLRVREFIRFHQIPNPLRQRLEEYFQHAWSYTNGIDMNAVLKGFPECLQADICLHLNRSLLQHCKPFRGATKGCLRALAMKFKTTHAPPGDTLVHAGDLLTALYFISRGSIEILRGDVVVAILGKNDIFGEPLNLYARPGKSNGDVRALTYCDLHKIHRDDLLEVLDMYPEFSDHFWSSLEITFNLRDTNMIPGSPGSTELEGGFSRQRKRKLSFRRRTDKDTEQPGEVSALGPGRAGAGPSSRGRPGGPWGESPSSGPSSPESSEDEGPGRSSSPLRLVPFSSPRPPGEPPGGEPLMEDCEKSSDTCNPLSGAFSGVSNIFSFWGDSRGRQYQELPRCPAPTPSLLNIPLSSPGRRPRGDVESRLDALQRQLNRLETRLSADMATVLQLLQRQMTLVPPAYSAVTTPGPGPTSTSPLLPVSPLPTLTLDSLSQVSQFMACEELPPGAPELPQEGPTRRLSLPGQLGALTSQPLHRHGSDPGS

SMILES	hERG current change (%, negative = inhibition) at 1uM
Cc1ccc(C2=CC(=O)C[C@H](c3ccc(F)cc3)C2)cc1	14.5%
CCCN(CCC)CC(O)COc1ccc([N+](=O)[O-])cc1 (stereo not shown)	-81.4%
COc1ccc(C[C@@H]2CN3C(=NC[C@@H]3C)N2CCNC(=O)c2ccc(C)c(Br)c2)cc1	-64.9%
CCCc1cc(=O)oc2cc(C)cc(OCC(=O)Nc3ccc(CN4CCOCC4)cc3)c12	10.4%
COc1ccc(CCNC(=O)C2CCN(Cc3nc(-c4ccccc4C)oc3C)CC2)cc1OC	-59.9%
COc1ccc(OC)c(-c2csc(N(Cc3ccco3)C(=O)c3cccs3)n2)c1	-0.179%
COc1cc(C(=O)N2CCN(C3CCCCC3)CC2)cc(OC)c1OC.O=C(O)C(=O)O	14.5%
CN(C)CCCn1c(N)c(C#N)c2nc(C#N)c(C#N)nc21	11.4%
O=C(O)C(=O)O.O=[N+]([O-])c1ccc(S(=O)(=O)N2CCN(Cc3c[nH]c4ccccc34)CC2)cc1	-10.1%
COc1ccc(C(=O)NC(=S)Nc2ccc(S(=O)(=O)Nc3cc(OC)nc(OC)n3)cc2)cc1	13.7%
Nc1nnc(SCc2nc3scc(-c4ccccc4)c3c(=O)[nH]2)s1	15.6%
CC(OC(=O)c1ccccc1NCCO)C(=O)Nc1ccc(S(=O)(=O)N2CCOCC2)cc1 (stereo not shown)	11.6%
COc1ccc(C(=O)N/C(=C\c2cccs2)C(=O)N2CCN(C)CC2)cc1OC	-33.9%
CCCCCN1C=CC=C/C1=C\C=C(C#N)C#N	-28.2%
CC(=O)Nc1ccc(S(=O)(=O)Nc2ccc(-c3ccc4nnc(C)n4n3)cc2)cc1	-3.52%
COc1ccc(Nc2nc(N3CCCCC3)nc3ccccc23)c(OC)c1	-12.1%
Cc1cc2nc(C3CCN(Cc4nnnn4Cc4ccccc4)CC3)[nH]c2cc1C	-50.7%
O=C(Nc1ccc(SC(F)F)cc1)C12CCC(CC1)C2	5.66%
COc1ccc(-c2[nH]ncc2CN2CCC(OCc3ccccn3)CC2)c(F)c1	2.13%
COc1ccccc1N1CCN(Cc2ccccc2)CC1.O=C(O)C(=O)O	6.85%
Cc1ccc(-c2nn(-c3ccccc3)cc2C(=O)NCC2CCCO2)cc1 (stereo not shown)	1.49%
CCc1ccc2[nH]c(=O)c(CN(CCN(C)C)C(=O)Nc3ccccc3OC)cc2c1	-41.4%
CCOc1ccc(Nc2nc(Cc3nnc(SCC(=O)NC4CCCCC4)n3C)cs2)cc1	-7.35%
O=C(Nc1ccnn1C1CCN(C/C=C/c2ccccc2)CC1)c1ccccc1	-64.4%
COc1cc(C(=S)N2CCOCC2)cc(OC)c1OC(=O)c1ccc([N+](=O)[O-])cc1[N+](=O)[O-]	5.28%
COc1ccc(-c2cc3ccc(OCC(=O)NCC4CCC(C(=O)O)CC4)cc3oc2=O)cc1 (stereo not shown)	5.49%
Cl.OC(COCc1ccc(Cl)cc1)CN1CCc2ccccc2C1 (stereo not shown)	-27.3%
O=C(O)C(=O)O.OC1CCCN(CC(O)COC(c2ccc(F)cc2)c2ccc(F)cc2)C1 (stereo not shown)	-14.2%

SMILES	hERG current change (%, negative = inhibition) at 1uM
CC(C)C(=O)Nc1ccc2c(c1)nc(CCN1CCN(c3ccccn3)CC1)n2C	6.24%
O=C(Cn1c(=O)c(C(F)(F)F)nc2ccccc21)N1CCC2(CC1)OCCO2	-0.212%
CCCN1C(=O)/C(=C/C=C2\N(CC)c3ccccc3C2(C)C)SC1=S	5.72%
CC(=O)Nc1ccc(-c2nnn(CC(=O)c3ccccc3)n2)cc1Cl	8.22%
COc1cccc(NC(=O)CCN2CCC(C(N)=O)CC2)c1	16.9%
COc1ccc(CN2C3CCCC2CC(NC(=O)Nc2cccc(C)c2)C3)cc1 (stereo not shown)	-71.5%
CCN(CC(=O)NCc1ccc(F)cc1)C(=O)CN1CCN(c2cc(Cl)ccc2C)CC1	-68.2%
CC(C)CCN1CCN(Cc2cccn2-c2nccs2)CC1CCO (stereo not shown)	-17.6%
O=C(Nc1ccc(Cl)cc1)c1cc(S(=O)(=O)N2CCOCC2)cs1	-7.43%
CCOc1ccc(S(=O)(=O)n2nc(C)cc2C)cc1	13.8%
COC(=O)Nc1ccc(S(=O)(=O)N2CCCC(C(=O)N3CCN(C)CC3)C2)cc1 (stereo not shown)	7.31%
Cc1oc(-c2ccc(Cl)cc2)nc1CN1CCCC(C(=O)N2CCN(C(=O)c3ccco3)CC2)C1 (stereo not shown)	-75.1%
CN(CC(=O)Nc1ccc(Cl)c(Cl)c1)C(=O)C1CCCC1	5.9%
CC(C)(C)c1ccc(/C=N/OCC(=O)NCc2ccc(F)cc2)cc1	11.5%
CNC(=O)/C(=C\C=C\c1ccccc1)NC(=O)c1ccc([N+](=O)[O-])cc1	-85%
COC(=O)Nc1nc2c(C)cccc2s1	-4.56%
O=C(NCCN1CCN(C(=O)c2ccc([N+](=O)[O-])cc2)CC1)C(=O)Nc1ccc(F)cc1	-84.3%
CC(=O)NC(C(=O)N1CCC(c2nc3ccccc3s2)CC1)C(C)C (stereo not shown)	8.96%
O=C(NCCN1CCOCC1)/C(=C/c1ccc(F)cc1)NC(=O)c1ccccc1	-58.4%
COc1ccc(NC(=O)c2cc3c(=O)n4ccccc4nc3n2C)cc1OC	11.4%
Cc1ccc2[nH]c(=O)c(CN(CCCN(C)C)C(=O)Nc3cccc(Cl)c3)cc2c1	-26.3%
COc1ccc(C(=O)c2c3ccc(C(F)(F)F)cc3[n+]([O-])n2CCCC(N)=O)cc1	-21.6%
O=C(NCCN1CCCCC1)c1cc(OCC(F)(F)F)ccc1OCC(F)(F)F	-17.2%
Cc1cc(C)c(CN2CCC(n3nccc3NC(=O)C3CCCC3)CC2)cc1C	-26.4%
O=C1NC(C(F)(F)F)(C(F)(F)F)N=C2SC=CN12	1.69%
COc1ccc(OCCN2CCN(C(=O)c3ccc(OC(F)F)c(OC)c3)CC2)cc1	-62.6%
CC(=O)OC(C(=O)NC1CCCCC1)c1ccccc1 (stereo not shown)	9.71%

— paper PMC4336329 (PLoS ONE, 2015)
